From PubChem BioAssay (Tox21)
Records with an inconclusive call do not appear. Where a call stands in place of a potency, no number is given. A number with no mark means an inactive call. Calls of active or inactive are those of the source. Calls follow the shape of the full dose curve.
Potency is read from the fitted curve at half-maximal effect.

Assay: p53 small molecule agonists, cell-based qHTS assay: qHTS cell viability counter screen (AID 1963581); also: nearly all actives have a fitted effect of over 45% in size
Details: p53RE-bla HCT-116 viability, ATP luminescence, 16 h; series mostly up to 66 µM
Excerpt: National Center for Advancing Translational Sciences [NCATS]
Division of Preclinical Innovation [DPI]
U.S. Environmental Protection Agency [EPA]
National Institutes of Environmental Health Sciences [NIEHS]
National Toxicology Program [NTP]
U.S. Food and Drug Administration [FDA]
p53, a tumor suppressor protein, is activated following cellular insult, including DNA damage and other cellular stresses. The activation of p53 regulates cell fate by inducing DNA repair, cell cycle arrest, apoptosis, or cellular senescence. The activation of p53, therefore, is a good indicator of DNA damage and other cellular stresses. The CellSensor p53RE-bla HCT-116 cell line (Invitrogen) contains a stably integrated beta-lactamase reporter gene under control of the p53 response elements. The activation of the reporter gene under culture conditions can be detected by fluorescence intensity. This cell line was used to screen the Tox21 compound library in a 1536-well plate format and to identify agonists that activate the p53 signaling pathway. The cytotoxicity of the Tox21 compound library against the p53 RE-bla HCT-116 cell line was tested in parallel by measuring the intra cellular ATP content in the same wells.
Tox21 Assay Protocol Summary:
The p53RE-bla cells were dispensed at 4,000 cells/5 ul/well in 1536-well black wall/clear bottom plates using a Multidrop dispenser. After the assay plates were incubated at a 37 C/5% CO2 incubator for 5 hours, 23 nL of compounds dissolved in DMSO, positive controls or DMSO only was transferred to the assay plate by a pin tool. The plates were incubated at 37 C for 16 hours. After 1 uL of LiveBLAzerTM B/G FRET substrate was added using a Flying Reagent Dispenser, the plates were incubated at room temperature for 2 hours, and fluorescence intensity was measured by an Envision plate reader. For cell viability readout that measures cytotoxicity, 4 ul/well of CellTiter-Glo reagent was added into the assay plates using a Flying Reagent Dispenser. After 30 min incubation at room temperature, the luminescence intensity in the plates was measured using a ViewLux plate reader.
In the case of `CCCCCCCCCC(C)C=O` (stereo not given), the Potency is reported as “inactive”. For `CC1(C)[C@@H](OC(=O)CCC(=O)O)CC[C@]2(C)[C@H]3C(=O)C=C4[C@@H]5C[C@@](C)(C(=O)O)CC[C@]5(C)CC[C@@]4(C)[C@]3(C)CC[C@@H]12`, the Potency was “inactive”. In the case of `CC(C)C(C)C`, the Potency is reported as “inactive”. In the case of `CNS(=O)(=O)c1cc(C(=O)N2CCC(CCN3C4CCC3CC(n3c(C)nc5ccccc53)C4)(c3cccc(F)c3)CC2)c(Cl)cc1F` (stereo not given), the Potency is reported as “inactive”. In the case of `C=C[Si]1(C)O[Si](C)(C=C)O[Si](C)(C=C)O[Si](C)(C=C)O1` (stereo not given), the Potency is reported as “inactive”. With `CCCc1ccc(OCC(=O)N2CCN(C(=O)COc3ccc(CCC)cc3OC)CC2)c(OC)c1` the Potency was “inactive”. In the case of `Nc1nc(Cl)cc(Cl)n1`, the Potency is reported as “inactive”. For `CC(=O)OCC(=O)[C@@]1(O)[C@H](OC(C)=O)C[C@H]2[C@@H]3CCC4=CC(=O)C=C[C@]4(C)[C@@]3(F)[C@@H](O)C[C@@]21C`, the Potency was “inactive”. In the case of `C/C(=C\c1ccc(C(=O)O)cc1)c1ccc2c(c1)C(C)(C)CCC2(C)C`, the Potency is reported as “inactive”. With `CC(Cc1ccc(O)c(O)c1)C(C)Cc1ccc(O)c(O)c1` (stereo not given) the Potency was “inactive”. In the case of `CCCc1ccccc1O`, the Potency is reported as “inactive”. For `O=C(Nc1ccc(S(=O)(=O)N2CCOCC2)cc1)c1cc(Cl)ccc1NS(=O)(=O)c1ccc(Cl)s1`, the Potency was “inactive”. With `CN(C)C(=O)COC(=O)Cc1ccc(OC(=O)c2ccc(N=C(N)N)cc2)cc1` the Potency was “inactive”. With `CCOC(=O)/C=C(C)/C=C/C=C(C)/C=C/c1c(C)cc(OC)c(C)c1C` the Potency was “inactive”. With `C=CCN1C[C@H](C(=O)N(CCCN(C)C)C(=O)NCC)C[C@@H]2c3cccc4[nH]cc(c34)C[C@H]21` the Potency was “inactive”. In the case of `CC(=O)Oc1ccc([N+](=O)[O-])cc1CCl`, the Potency is reported as “inactive”. With `CC/C(C)=N\O[Si](C)(O/N=C(\C)CC)O/N=C(\C)CC` the Potency was “inactive”. Molecule `O=C(OC[C@H]1O[C@@H](OC(=O)c2cc(O)c(O)c(OC(=O)c3cc(O)c(O)c(O)c3)c2)[C@H](OC(=O)c2cc(O)c(O)c(OC(=O)c3cc(O)c(O)c(O)c3)c2)[C@@H](OC(=O)c2cc(O)c(O)c(OC(=O)c3cc(O)c(O)c(O)c3)c2)[C@@H]1OC(=O)c1cc(O)c(O)c(OC(=O)c2cc(O)c(O)c(O)c2)c1)c1cc(O)c(O)c(OC(=O)c2cc(O)c(O)c(O)c2)c1` has an activity change, negative = cytotoxicity of 16.3% [at 13.5 µM]. For `CC(C)=CCCC(C)CC(=O)O` (stereo not given), the Potency was “inactive”. For `C=C(C)C(=O)OCCOC(=O)CC(C)=O`, the Potency was “inactive”. For `CC(C)(C)C1=CC(=O)C=C(C(C)(C)C)C1=O`, the Potency was “inactive”. In the case of `CCCCNC1CC(C)(C)NC(C)(C)C1`, the Potency is reported as “inactive”. For `O=c1cc(-c2ccccc2)oc2cc(O)cc(O)c12`, the Potency was “inactive”. In the case of `Clc1ccc2cc3ccccc3cc2c1`, the Potency is reported as “inactive”. For `N#CCCN(CCO)CCO`, the Potency was “inactive”. In the case of `CO/N=C(/C(=O)N[C@@H]1C(=O)N2C(C(=O)OCOC(=O)C(C)(C)C)=C(C)CS[C@H]12)c1csc(N)n1`, the Potency is reported as “inactive”. In the case of `CCCCNCC`, the Potency is reported as “inactive”. For `O=C(NO)c1ccccc1`, the Potency was “inactive”. For `C=CC(=O)[O-].C=CC(=O)[O-].[Zn+2]`, the Potency was “inactive”. In the case of `CC(C)c1ccc2ncccc2c1`, the Potency is reported as “inactive”. For `C=C(C)C(=O)OCCOCCOC(=O)C(=C)C`, the Potency was “inactive”. In the case of `CC(=O)Nc1ccc(/C=N/NC(N)=S)cc1`, the Potency is reported as “inactive”. For `CC(C)COC(=O)C(C)C`, the Potency was “inactive”. With `CCO[Si](CCC1CCC2OC2C1)(OCC)OCC` (stereo not given) the Potency was “inactive”. In the case of `CCOC(=O)COC(=O)c1cc(Oc2ccc(C(F)(F)F)cc2Cl)ccc1[N+](=O)[O-]`, the Potency is reported as “inactive”. In the case of `CCCCOCC(C)OCC(C)O` (stereo not given), the Potency is reported as “inactive”. For `CC(O)C#CC(C)O` (stereo not given), the Potency was “inactive”. With `CCCCN(CCC(=O)OCC)C(C)=O` the Potency was “inactive”. With `CC/C(=C(\c1ccc(O)cc1)c1ccc(OCCN(C)C)cc1)c1ccccc1` the Potency was 20.5 µM (active). For `CCCCOC(=O)CCC(C)=O`, the Potency was “inactive”.
